# Experimental data reported in PubChem BioAssay (NCI).
# About 83,000 compounds went through this panel and 20% of them were active in at least one assay; those are over-represented in the sample as a whole.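 Values shown are percent growth following 48 h exposure of cells in 96-well plates to a single concentration of compound; below 10 was considered active.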 The source made the active and inactive calls.
# System: NCI/ADR-RES ovarian
# Experiment: NCI-60 one-dose screen, 48 h (100 = growth as untreated, 0 = no growth, -100 = all killed)
# Settings: 10 µM unless noted
# Description: Growth inhibition of the NCI/ADR-RES human […] tumor cell line is measured as a screen for anti-cancer activity. Cells are grown in 96 well plates and exposed to the test compound for 48 hours. Compounds are tested at a single concentration, which is 10^-5 M for most compounds. The reported endpoint is percent growth (GI% or GIPRCNT), where numbers from 0 - 100% represent growth inhibition, and numbers from -100% - 0 represent cell death. For example, a value of 40 represents 60% growth inhibition. A value of 0 means no net growth occurred over the course of the experiment. A value of -40 indicates 40% of cells at the beginning of the experiment died by the end of the experiment. A value of -100 means all cells are dead at the end of the experiment.
# NCI-60 Human Tumor Cell Lines Screen was performed using the standard one-dose NCI protocol, which is described in more detail at https://dtp.cancer.gov/discovery_development/nci-60/default.htm.
# Compounds with GIPRCNT values below 10 were considered active. Activity score was based on GIPRCNT using the following formula: […]
# Score is 0 for GIPRCNT values of 100 or above, 50 for GIPRCNT values of 0, and 100 for GIPRCNT values of -100.
row,SMILES,growth
1,COc1ccc2c(CCc3ccc(Cl)cc3)c3[n+](cc2c1OC)CCc1cc2c(cc1-3)OCO2,101% (inactive)
2,COc1cccc(Nc2ncnn3ccc(CN4CC[C@@H](N)[C@H](O)C4)c23)c1,19.4% (inactive)
3,CC(N)C(Cc1ccccc1)c1ccc(Cl)cc1 (stereo not given),95.7% (inactive)
4,COCC(=O)NC/C=C/c1ccc2ncnc(Nc3ccc(Oc4ccc(C)nc4)c(C)c3)c2c1,57.1% (inactive)
5,CC(C)n1c(NCCc2ccc(O)c(O)c2)nc2c1c(=O)n(C)c(=O)n2C,93.1% (inactive)
6,CC(=O)CC1CCCC1c1ccc2ccccc2c1 (stereo not given),102% (inactive)
7,O=C(c1ccc(/C=C/c2n[nH]c3ccccc23)cc1)N1CCNCC1,82.1% (inactive)
8,Cc1ccccc1Nc1nc2nonc2nc1Nc1cccc(C)c1C,56.5% (inactive)
9,Fc1ccc(NCc2cn(-c3ccccc3)nc2-c2ccc(OCc3ccccc3)cc2)cc1Cl,95.4% (inactive)
10,C[C@@H](Oc1cc(-c2cnn(C3CCNCC3)c2)cnc1N)c1c(Cl)ccc(F)c1Cl,2.26% (active)
11,C=CC(=O)Nc1cccc(Oc2nc(Nc3ccc(N4CCN(C)CC4)cc3)nc3ccsc23)c1,-3.05% (active)
12,CC(=Nc1ccccc1)C1=C(O)C(Cc2ccccc2)NC1=O (stereo not given),-8.97% (active)
13,COc1cc(F)c(F)c(Nc2ccc(I)cc2F)c1NS(=O)(=O)C1(C[C@H](O)CO)CC1,45.5% (inactive)
14,Clc1nc(Cl)c2ncn(C/C=C\Cn3cnc4c(Cl)nc(Cl)nc43)c2n1,30.1% (inactive)
15,Clc1ccc2c(NCCNc3nc(N4CCCC4)nc4ccccc34)ccnc2c1,60.2% (inactive)
16,O=C(CNc1nnc(-c2ccc(Cl)cc2)o1)Nc1ccc(-c2nc3ccccc3s2)cc1,98.9% (inactive)
17,Cc1cn(-c2cc(NC(=O)c3ccc(C)c(Nc4nccc(-c5cccnc5)n4)c3)cc(C(F)(F)F)c2)cn1,31.6% (inactive)
18,COc1ccc(-n2c(=O)c3ccccc3n(Cc3ccc(C(=O)NO)cc3)c2=O)cc1,70.2% (inactive)
19,O=C(c1c(F)ccc(NS(=O)(=O)N2CC[C@@H](F)C2)c1F)c1c[nH]c2ncc(-c3cnc(C4CC4)nc3)cc12,102% (inactive)
20,COc1cc2ncnc(Nc3ccc(O)cc3)c2cc1OC,91.3% (inactive)

row,SMILES,growth
1,C[C@@H](C[C@H](CCO)c1cc(C(F)(F)F)cc(C(F)(F)F)c1)c1ccc2ccccc2c1,85.3% (inactive)
2,CC(C)[C@@H]1CC[C@]2(CO2)[C@@H]2C(=O)OCC(C(=O)O)=C[C@H]21,-12.1% (active)
3,O=C1CC(c2cccc(F)c2)c2c(n[nH]c2-c2ccc(Cl)cc2)N1 (stereo not given),93.9% (inactive)
4,CCCCCCCCCNCCCCCCCCC,68.3% (inactive)
5,COc1cc2ncnc(Nc3ccc(F)c(Cl)c3)c2cc1NC(=O)/C=C/CN1CCCCC1,-55% (active)
6,N[C@@H]1CCCN(c2c(/C=C3\SC(=O)NC3=O)cccc2-c2ccccc2)C1,88.1% (inactive)
7,CC(C)(C)CC(C)(C)Nc1c(-c2c(O)c3ccccc3oc2=O)nc2c(Cl)cc(C(F)(F)F)cn12,108% (inactive)
8,C=CCN1C(=O)c2cccc3c(-c4ccc5c(c4)ncn5C4CCCCC4)ccc(c23)C1=O,39.6% (inactive)
9,CC(=O)OC(C(=O)c1ccccc1)c1ccccc1 (stereo not given),107% (inactive)
10,Nc1cc2c(cc1Br)-c1c(C(=O)O)cccc1C2O (stereo not given),118% (inactive)
11,CNC(=O)c1cccc2cc(Oc3ccnc4cc(OCC5(N)CC5)c(OC)cc34)ccc12,76% (inactive)
12,CO[C@@H](C)Cn1c(=O)n(C)c2cnc3ccc(-c4cncc(C(C)(C)O)c4)cc3c21,-1.12% (active)
13,CCNC(=O)Nc1nc2ccc(Oc3ccnc(C(=O)NC)c3)cc2s1,73.3% (inactive)
14,NC(=O)c1c(OCc2c(F)cc(Br)cc2F)nsc1NC(=O)NCCCCN1CCCC1,20.2% (inactive)
15,O=C(NC[C@H](O)CO)c1ccncc1Nc1ccc(I)cc1F,58.7% (inactive)
16,CCN(CCN(C)C)C(=O)CNCc1cc(C(N)=O)ccn1,104% (inactive)
17,Cn1nccc1Nc1nccc(-c2ccn([C@H](CO)c3ccc(Cl)c(F)c3)c(=O)c2)n1,89.7% (inactive)
18,NS(=O)(=O)c1ccc(CCN2C(=O)/C(=C\c3ccc(Cl)cc3)C=C2c2ccc3ccccc3c2)cc1,95.3% (inactive)
19,Cc1nc(Nc2n[nH]c3c2CN(C(=O)N[C@H](CN(C)C)c2ccccc2)C3(C)C)c2sccc2n1,40.3% (inactive)
20,CC1(O)CCC2CC3OC3(C)CCC3OC3(C)C(O)CC1C2(C)C (stereo not given),112% (inactive)
